Assay results reported in PubChem BioAssay AID1159580 (chemical genetic matrix, 2015).
Values joined by “and” are separate entries in the source; they are usually repeats but may differ in a detail not shown here. Identical values can stand only once. The whole screen tested about 5,500 compounds, of which about 2,000 (36%) were called active. About 18% were inconclusive and are not listed. Cut-off read from the data, not from the text of the source: active = normalized growth mostly below about 0.91 (no sharp cut-off); inconclusive = no clear call, values can overlap the other calls; inactive = mostly above about 0.92. Some of the results follow.

Experiment: chemical genetic growth profiling, strain panel (AID 1159580);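 note: tested at 20 µM; growth read once vehicle control cultures reached saturation at 30 °C; 1 = growth at the plate median or of vehicle wells; lower values mean less growth of the strain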
Conditions: S. cerevisiae deletion strains, growth OD

Measured: normalized growth

O=c1cc(-c2ccc(O)cc2)oc2cc(O[C@@H]3O[C@H](CO)[C@@H](O)[C@H](O)[C@H]3O[C@@H]3OC[C@](O)(CO)[C@H]3O)cc(O)c12
inactive: locus YAL013W, strain DEP1, hits give low values 1.01 | locus YAL021C, strain ccr4, hits give low values 0.998 | locus YAL026C, strain drs2, hits give low values 1 | locus YAL030W, strain snc1, hits give low values 1 | locus YBL061C, strain skt5, hits give low values 1.02 | locus YBR009C, strain hhf1, hits give low values 1.01 | locus YBR021W, strain FUR4, hits give low values 0.99 | locus YBR023C, strain chs3, hits give low values 1.01 | locus YBR171W, strain sec66, hits give low values 0.982 | locus YBR229C, strain ROT2, hits give low values 1.01 | locus YBR231C, strain swc5, hits give low values 1.01 | locus YBR279W, strain paf1, hits give low values 1.01 | locus YCL011C, strain gbp2, hits give low values 1.01 | locus YCL016C, strain dcc1, hits give low values 1 | locus YCL029C, strain bik1, hits give low values 0.985 | locus YCL061C, strain MRC1, hits give low values 1.01 | locus YCL069W, strain vba3, hits give low values 0.994 | locus YCR088W, strain abp1, hits give low values 0.998 | locus YDL005C, strain med2, hits give low values 1 | locus YDL035C, strain GPR1, hits give low values 1.01 | locus YDL040C, strain nat1, hits give low values 0.997 | locus YDL074C, strain BRE1, hits give low values 1.02 | locus YDL101C, strain DUN1, hits give low values 1.02 | locus YDL134C, strain PPH21, hits give low values 1.03 | locus YDL185W, strain tfp1, hits give low values 0.981 | locus YDL192W, strain arf1, hits give low values 0.998 | locus YDR001C, strain nth1, hits give low values 1 | locus YDR069C, strain doa4, hits give low values 1.01 | locus YDR101C, strain arx1, hits give low values 0.963 | locus YDR137W, strain rgp1, hits give low values 1.01 | locus YDR159W, strain sac3, hits give low values 1.01 | locus YDR162C, strain NBP2, hits give low values 1.03 | locus YDR195W, strain ref2 0.991 | locus YDR297W, strain sur2, hits give low values 1.01 | locus YDR318W, strain mcm21, hits give low values 1.01 | locus YDR334W, strain swr1, hits give low values 1.01 | locus YDR335W, strain msn5, hits give low values 1.01 | locus YDR388W, hits give low values 0.981 | locus YDR392W, strain spt3, hits give low values 1.01 | locus YDR502C, strain sam2, hits give low values 0.993 | locus YEL003W, strain gim4, hits give low values 1.01 | locus YEL037C, strain rad23, hits give low values 0.999 | locus YEL061C, strain CIN8 (second series), hits give low values 1 | locus YEL061C, strain CIN8, hits give low values 1.01 | locus YER015W, strain faa2, hits give low values 1.01 | locus YER016W, strain bim1, hits give low values 1.01 | locus YER110C, hits give low values 0.984 | locus YER111C, strain swi4, hits give low values 1 | locus YER155C, strain BEM2 (second series), hits give low values 1.02 | locus YER155C, strain BEM2, hits give low values 1.01 | locus YER167W, strain BCK2, hits give low values 1.01 | locus YFR010W, strain ubp6, hits give low values 1.02 | locus YGL078C, strain dbp3, hits give low values 0.997 | locus YGL086W, strain mad1, hits give low values 0.984 | locus YGL167C, strain pmr1, hits give low values 1.01 | locus YGL173C, strain kem1, hits give low values 1.02 | locus YGL227W, strain vid30, hits give low values 0.994 | locus YGL240W, strain doc1, hits give low values 1.01 | locus YGL248W, strain PDE1, hits give low values 1.05 | locus YGL253W, strain hxk2, hits give low values 0.998 | locus YGR135W, strain pre9, hits give low values 0.989 | locus YGR252W, strain gcn5, hits give low values 1.04 | locus YHR013C, strain ard1, hits give low values 0.988 | locus YHR027C, strain rpn1, hits give low values 1.01 | locus YHR030C, strain SLT2, hits give low values 1.01 and 0.992 | locus YHR079C, strain IRE1 (second series), hits give low values 0.982 | locus YHR079C, strain IRE1, hits give low values 0.983 | locus YHR094C, strain hxt1, hits give low values 0.984 | locus YHR129C, strain ARP1, hits give low values 1.01 | locus YHR142W, strain chs7, hits give low values 1.01 | locus YHR200W, strain rpn10, hits give low values 0.995 | locus YIL066C, strain RNR3, hits give low values 1.02 | locus YIL073C, strain SPO22, hits give low values 1.01 | locus YIL125W, strain kgd1, hits give low values 0.989 | locus YIR030C, strain dcg1, hits give low values 1 | locus YJL092W, strain hpr5, hits give low values 1 | locus YJL095W, strain BCK1 (second series), hits give low values 1.01 | locus YJL095W, strain BCK1, hits give low values 1.06 and 1.01 | locus YJL115W, strain asf1, hits give low values 0.99 | locus YJL129C, strain trk1, hits give low values 0.998 | locus YJL134W, strain LCB3, hits give low values 1.01 | locus YJL154C, strain vps35, hits give low values 1 | locus YJL164C, strain tpk1, hits give low values 1.02 | locus YJL166W, strain qcr8, hits give low values 1.01 | locus YJL168C, strain set2, hits give low values 0.994 | locus YJL187C, strain SWE1 (second series), hits give low values 1.02 | locus YJL187C, strain SWE1, hits give low values 1.01 | locus YJR043C, strain POL32, hits give low values 1.03 | locus YJR066W, strain TOR1, hits give low values 0.982
